In PMC4336329 (PLoS ONE, 2015):
In all, about 310,000 compounds went through this assay and about 14,000 (4.5%) showed an effect of 50% or more. Effects have a minus sign here. The entries come from a sample that favours strong results as a whole.

molecular target: human ether-à-go-go-related gene (hERG) potassium channel (human, UniProt Q12809); test: primary screen, population patch clamp on CHO cells stably expressing hERG; higher = less effect of the substance
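Also: peak tail current of the secondary pulse compared with the same well before compound.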

human ether-à-go-go-related gene (hERG) potassium channel, sequence (Q12809 whole entry, looked up): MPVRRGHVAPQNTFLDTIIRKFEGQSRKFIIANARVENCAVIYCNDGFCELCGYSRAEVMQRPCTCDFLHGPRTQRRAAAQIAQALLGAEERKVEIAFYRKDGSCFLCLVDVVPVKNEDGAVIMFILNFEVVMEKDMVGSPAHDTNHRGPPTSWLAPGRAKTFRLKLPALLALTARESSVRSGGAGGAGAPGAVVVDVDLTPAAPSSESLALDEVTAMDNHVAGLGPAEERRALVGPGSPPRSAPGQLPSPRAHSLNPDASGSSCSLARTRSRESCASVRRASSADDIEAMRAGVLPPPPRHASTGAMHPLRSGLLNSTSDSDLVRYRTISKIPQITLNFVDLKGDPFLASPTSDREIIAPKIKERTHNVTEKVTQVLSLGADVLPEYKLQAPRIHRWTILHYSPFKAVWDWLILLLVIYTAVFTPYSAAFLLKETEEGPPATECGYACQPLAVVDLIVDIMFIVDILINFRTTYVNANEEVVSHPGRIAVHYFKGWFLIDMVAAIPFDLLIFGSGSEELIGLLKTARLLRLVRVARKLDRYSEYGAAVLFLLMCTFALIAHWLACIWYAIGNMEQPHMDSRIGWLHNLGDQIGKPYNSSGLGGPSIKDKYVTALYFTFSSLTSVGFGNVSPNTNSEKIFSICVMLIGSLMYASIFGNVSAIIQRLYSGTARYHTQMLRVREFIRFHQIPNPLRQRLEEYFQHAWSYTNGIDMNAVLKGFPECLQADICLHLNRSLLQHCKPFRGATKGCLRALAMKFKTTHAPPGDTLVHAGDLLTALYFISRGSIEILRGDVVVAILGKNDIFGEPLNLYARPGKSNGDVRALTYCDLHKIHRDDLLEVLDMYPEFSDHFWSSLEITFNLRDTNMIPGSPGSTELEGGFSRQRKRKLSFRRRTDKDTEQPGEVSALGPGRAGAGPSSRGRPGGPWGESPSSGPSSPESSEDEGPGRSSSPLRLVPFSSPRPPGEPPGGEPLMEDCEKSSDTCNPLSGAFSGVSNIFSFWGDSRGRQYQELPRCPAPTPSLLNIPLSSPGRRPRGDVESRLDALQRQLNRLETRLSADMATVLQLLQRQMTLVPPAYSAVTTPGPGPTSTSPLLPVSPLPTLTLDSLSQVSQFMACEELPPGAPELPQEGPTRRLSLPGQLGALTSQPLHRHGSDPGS

Question: With Cc1ccc(NCc2n[nH]c(=S)n2-c2ccccc2)cc1 as the molecule, how does the “hERG current change (%, negative = inhibition) at 10uM” value read?
Answer: 15%

Question: With CCOC(=O)Cn1c(=O)oc2cc(S(=O)(=O)N3CCCc4ccccc43)ccc21 as the molecule, how does the “hERG current change (%, negative = inhibition) at 10uM” value read?
Answer: -26.9%

Question: With CCOC(=O)c1c(CN2CCN(c3ccccc3)CC2)oc2ccc(O)cc12 as the molecule, how does the “hERG current change (%, negative = inhibition) at 10uM” value read?
Answer: -4.3%

Question: Which “hERG current change (%, negative = inhibition) at 10uM” value does the source give for Cc1[nH]n(-c2ccccc2)c(=O)c1C=NC1CCCCC1 here?
Answer: -10.5%

Question: With CCCCOc1ccc(CN2CCN(CC)CC2)cc1 as the molecule, how does the “hERG current change (%, negative = inhibition) at 10uM” value read?
Answer: -14.2%

Question: With Br.CC(C)(C)C(=O)CN1C2=NCCCN2c2ccccc21 as the molecule, how does the “hERG current change (%, negative = inhibition) at 10uM” value read?
Answer: -75.8%

Question: Cc1cccc(C)c1NC(=O)COC(=O)c1ccc2c(c1)OCO2 was tested. Which “hERG current change (%, negative = inhibition) at 10uM” value did it give?
Answer: -4.84%

Question: Which “hERG current change (%, negative = inhibition) at 10uM” value does the source give for COc1ccc(NS(=O)(=O)c2cc(-c3cnc(C4CC4)o3)ccc2C)cc1 here?
Answer: 6.02%

Question: With N#CC1(NC(=O)CSc2nnc(C3CC3)n2C2CC2)CCCCC1 as the molecule, how does the “hERG current change (%, negative = inhibition) at 10uM” value read?
Answer: -8.52%

Question: For COc1cc2c(cc1OC)C(C)N(Cc1ccc3c(c1)OCO3)CC2 (stereo not drawn), which “hERG current change (%, negative = inhibition) at 10uM” value is on record?
Answer: -3.76%

Question: C=CCn1c(SCc2nc3ccccc3c(=O)[nH]2)nc2sc3c(c2c1=O)CCCC3 was tested. Which “hERG current change (%, negative = inhibition) at 10uM” value did it give?
Answer: 2.93%

Question: CCOc1cc(C2NC(=O)NC(C)=C2C(C)=O)cc(Cl)c1OCC(=O)O (stereo not drawn) was tested. Which “hERG current change (%, negative = inhibition) at 10uM” value did it give?
Answer: 5.35%

Question: N=C1N(/N=C/c2ccccc2)C(=Nc2ccccc2)C(=S)N1c1ccccc1 was tested. Which “hERG current change (%, negative = inhibition) at 10uM” value did it give?
Answer: 2.03%

Question: Which “hERG current change (%, negative = inhibition) at 10uM” value does the source give for O=C(c1cc([N+](=O)[O-])cc([N+](=O)[O-])c1)N1CCCc2ccccc21 here?
Answer: -16.3%

Question: How did the “hERG current change (%, negative = inhibition) at 10uM” value turn out when N#C/C(=N\Nc1ccc(Cl)cc1)C(=N)N1CCCCC1 was run?
Answer: -31.1%

Question: Which “hERG current change (%, negative = inhibition) at 10uM” value does the source give for COCCCN1C(=O)C(O)=C(C(=O)c2ccco2)C1c1ccccc1 (stereo not drawn) here?
Answer: 21.3%

Question: How did the “hERG current change (%, negative = inhibition) at 10uM” value turn out when O=C(COc1ccc2c3c(c(=O)oc2c1)CCC3)NCC(O)c1ccccc1 (stereo not drawn) was run?
Answer: 11.5%

Question: With Cc1cccc(N(C(=O)c2csnn2)C(C(=O)NCc2ccccc2)c2ccncc2)c1 (stereo not drawn) as the molecule, how does the “hERG current change (%, negative = inhibition) at 10uM” value read?
Answer: -18.7%

Question: For COc1cc(C(=O)OCC(=O)NC(=O)C2CCCCC2)ccc1OC(F)F, which “hERG current change (%, negative = inhibition) at 10uM” value is on record?
Answer: 15.8%

Question: Which “hERG current change (%, negative = inhibition) at 10uM” value does the source give for Cc1nc2sc(-c3ccccc3)nn2c(=O)c1Br here?
Answer: -1.74%

Question: For Cl.OCCN1C2=NCCCN2c2ccccc21, which “hERG current change (%, negative = inhibition) at 10uM” value is on record?
Answer: 5.78%

Question: For O=C(NCCS(=O)(=O)N1CCN(c2ccccc2)CC1)C1CC1, which “hERG current change (%, negative = inhibition) at 10uM” value is on record?
Answer: 3.93%

Question: How did the “hERG current change (%, negative = inhibition) at 10uM” value turn out when CCCNc1c(NS(=O)(=O)c2cccc(C#N)c2)c(=O)oc2ccccc12 was run?
Answer: -58.7%

Question: With CCOC(=O)C1CCCN(S(=O)(=O)c2ccc(C)cc2)C1 (stereo not drawn) as the molecule, how does the “hERG current change (%, negative = inhibition) at 10uM” value read?
Answer: -2.86%

Question: With COc1cc(/C=N/n2cnnc2)ccc1OC(=O)c1ccncc1 as the molecule, how does the “hERG current change (%, negative = inhibition) at 10uM” value read?
Answer: 8%

Question: COc1ccc(C(CC(=O)Nc2cc([N+](=O)[O-])ccc2OC)c2ccccc2)cc1 (stereo not drawn) was tested. Which “hERG current change (%, negative = inhibition) at 10uM” value did it give?
Answer: 8.82%

Question: With O=C(Nc1ccccc1)C12CC3CC(C1)CC(n1cnc([N+](=O)[O-])n1)(C3)C2 as the molecule, how does the “hERG current change (%, negative = inhibition) at 10uM” value read?
Answer: -59.6%

Question: With O=C(CNC(=O)c1ccc(S(=O)(=O)N2CCCC2)cc1)N/N=C/c1ccc(Cl)cc1Cl as the molecule, how does the “hERG current change (%, negative = inhibition) at 10uM” value read?
Answer: -3.34%

Question: Which “hERG current change (%, negative = inhibition) at 10uM” value does the source give for COc1ccccc1CNC(=O)c1ccc(OC(F)F)c(OC)c1 here?
Answer: -32.1%

Question: Which “hERG current change (%, negative = inhibition) at 10uM” value does the source give for O=C(Cc1nnc(NC(=O)c2ccccc2)s1)N/N=C\c1ccc(O)c(O)c1 here?
Answer: 23.4%

Question: How did the “hERG current change (%, negative = inhibition) at 10uM” value turn out when C=CCNC(=S)N1CCC(C(=O)c2ccc(F)cc2)CC1 was run?
Answer: -44.4%

Question: Which “hERG current change (%, negative = inhibition) at 10uM” value does the source give for CC[C@@H]1CN(C)[C@H]2Cc3c([nH]c4ccccc34)C(=O)C[C@@H]1[C@@H]2C(=O)OC here?
Answer: 11.8%

Question: Which “hERG current change (%, negative = inhibition) at 10uM” value does the source give for COc1ccc(C(=O)C2CCCN(Cc3cn[nH]c3-c3ccccc3)C2)cc1OC (stereo not drawn) here?
Answer: -74%

Question: BrC(/C=C\c1ccccc1)=N/Nc1nc(N2CCOCC2)nc(N2CCOCC2)n1 was tested. Which “hERG current change (%, negative = inhibition) at 10uM” value did it give?
Answer: -39%

Question: How did the “hERG current change (%, negative = inhibition) at 10uM” value turn out when CCOC(=O)C(Cc1ccccc1)NC(=O)CCCC(=O)c1ccccc1 (stereo not drawn) was run?
Answer: 0.911%

Question: CCOC(=O)C1CCN(C(=O)C2CCN(c3nc4ccc(OC)cc4s3)CC2)CC1 was tested. Which “hERG current change (%, negative = inhibition) at 10uM” value did it give?
Answer: -67.6%

Question: For CCC(=O)c1ccc(OCC(O)CNC2CCCC2)cc1 (stereo not drawn), which “hERG current change (%, negative = inhibition) at 10uM” value is on record?
Answer: 2.52%

Question: Which “hERG current change (%, negative = inhibition) at 10uM” value does the source give for O=C(Cc1ccccc1)N/N=C/c1ccccc1Cl here?
Answer: 2.14%

Question: COCCCNC(=O)CCc1nc2cccnc2n1Cc1ccc(OC)cc1 was tested. Which “hERG current change (%, negative = inhibition) at 10uM” value did it give?
Answer: 10.8%

Question: How did the “hERG current change (%, negative = inhibition) at 10uM” value turn out when O=C(/C=C/c1ccc(OCCCF)cc1)N1CCN(Cc2ccccc2)CC1 was run?
Answer: -65.6%

Question: CCCS(=O)(=O)N1CCN(S(=O)(=O)c2ccc(F)cc2)CC1 was tested. Which “hERG current change (%, negative = inhibition) at 10uM” value did it give?
Answer: 10.6%

Question: Which “hERG current change (%, negative = inhibition) at 10uM” value does the source give for COc1ccc(CNC(=O)COc2ccc(F)cc2)cc1 here?
Answer: 2.33%

Question: Which “hERG current change (%, negative = inhibition) at 10uM” value does the source give for CCC(C)NCCOCCOc1ccc(Cl)c(C)c1C.O=C(O)C(=O)O (stereo not drawn) here?
Answer: -31.7%

Question: For O=C(Nc1cc([N+](=O)[O-])ccc1N1CCOCC1)c1cccs1, which “hERG current change (%, negative = inhibition) at 10uM” value is on record?
Answer: 1.15%

Question: For COc1ccc(C(=O)N2CCN(CCNC(=O)C(=O)Nc3ccc(F)cc3)CC2)cc1OC, which “hERG current change (%, negative = inhibition) at 10uM” value is on record?
Answer: -61.5%

Question: Which “hERG current change (%, negative = inhibition) at 10uM” value does the source give for O=C(NCc1ccccc1CN1CCCC1)c1cccc(S(=O)(=O)N2CCCC2)c1 here?
Answer: -55.1%

Question: How did the “hERG current change (%, negative = inhibition) at 10uM” value turn out when COc1cc2nc(SCc3ccc(F)cc3)n(Cc3cccs3)c(=N)c2cc1OC was run?
Answer: 0.564%

Question: How did the “hERG current change (%, negative = inhibition) at 10uM” value turn out when Cc1nc(CNC(=O)CC2C(=O)NCCN2Cc2cccc(Oc3ccccc3)c2)cs1 (stereo not drawn) was run?
Answer: 10.4%

Question: How did the “hERG current change (%, negative = inhibition) at 10uM” value turn out when O=S(=O)(NCC(c1cccnc1)N1CCN(Cc2ccccc2)CC1)c1ccccc1 (stereo not drawn) was run?
Answer: -68.9%

Question: Which “hERG current change (%, negative = inhibition) at 10uM” value does the source give for CC(C)c1nc2oc3c(NCc4cccnc4)ncnc3c2c2c1CCC2 here?
Answer: -50.2%

Question: How did the “hERG current change (%, negative = inhibition) at 10uM” value turn out when COCCNC(=O)C1CC2Cn3c(nc4cc(Cl)c(Cl)cc43)C2N1C (stereo not drawn) was run?
Answer: -26.5%

Question: For CCC(Sc1nccn1C)C(=O)Nc1ccc(Cl)cn1 (stereo not drawn), which “hERG current change (%, negative = inhibition) at 10uM” value is on record?
Answer: 5.78%

Question: How did the “hERG current change (%, negative = inhibition) at 10uM” value turn out when CCOc1ccc(N2C(=O)CC(N(CCc3ccc(OC)cc3)C(=O)c3cccc(F)c3)C2=O)cc1 (stereo not drawn) was run?
Answer: -63%

Question: O=C(Nc1ccc(C(=O)N2CCCCC2)cc1)c1ccccc1Br was tested. Which “hERG current change (%, negative = inhibition) at 10uM” value did it give?
Answer: 8.24%
